The campaign covered roughly 89,000 compounds. About 10 (0.01%) were called active. Not shown: some 10% with an inconclusive outcome. No stated cut-off is given here; in the data, active means activity change below about -37% (passing the limit was not always enough); inconclusive means no clear call, values can overlap the other calls; tested in A549 cells. A selection follows.

The assay can be described thus: Vaccinia orthopox stage-specific inhibition, primary screen, cell-based, single point (AID 1053133). The following applies: Vaccinia-infected cells, mCherry/Venus stage reporter fluorescence, stronger effect = lower value, concentration not given here; activity change (Venus): measured here: Venus reporter, other viral stage.
Regarding `O=C(C[C@H]1C=C[C@@H](NS(=O)(=O)c2ccc(F)cc2)[C@@H](CO)O1)NC1CCC1`, the activity change (Venus) worked out at 1.04% and the activity change (mCherry) is -4.64% (inactive).

`COc1ccc2c3c(n(C)c2c1)[C@@H](CO)NCC31CCN(CC2CC2)CC1`: the activity change (Venus) was -18.9% and the activity change (mCherry) is -27.4% (inactive).

Take `O=C([C@@H]1[C@@H](CO)[C@@H]2Cn3c(ccc(C4=CCCC4)c3=O)[C@H]1N2C(=O)c1ccncc1)N1CCCCC1`: the activity change (Venus) worked out at 16.9% and the activity change (mCherry) was 10.1% (inactive).

In the case of `C[C@@H]1CCCCO[C@H](CN(C)S(=O)(=O)c2cccs2)[C@H](C)CN([C@@H](C)CO)C(=O)c2cc(NC(=O)Nc3ccc4c(c3)OCO4)ccc2O1`, the activity change (Venus) is 8.44% and the activity change (mCherry) is 9.35% (inactive).

Consider `COCC(=O)N1CC2(CN(C(=O)c3cccnc3)C2)c2c([nH]c3cc(OC)ccc23)[C@H]1CO`, for which the activity change (Venus) is -0.352% and the activity change (mCherry) was 2.73% (inactive).

In the case of `Cc1ccccc1S(=O)(=O)N[C@@H]1CC[C@H](CCn2cc(-c3ccc(F)cc3)nn2)O[C@@H]1CO`, the activity change (Venus) is -24.8% and the activity change (mCherry) is -28.1% (inactive).

Consider `CO[C@@H]1CC[C@@H]2CCOc3c(C#N)cccc3C(=O)N(C)C[C@H](C)C(=O)N(C)C[C@H]1O2`, for which the activity change (Venus) worked out at 8.81% and the activity change (mCherry) was 14.4% (inactive).

For the molecule `C[C@@H]1CN([C@@H](C)CO)C(=O)c2cc(NC(=O)Cc3ccccc3)ccc2O[C@@H](C)CCCCO[C@H]1CN(C)C(=O)Nc1cccc2ccccc12`, the activity change (Venus) was 18.5% and the activity change (mCherry) was 21.9% (inactive).

For the molecule `CN(C)CCCNC(=O)C[C@H]1CC[C@H]2[C@@H](COC[C@H](O)CN2CC2CCCCC2)O1`, the activity change (Venus) turned out to be 5.87% and the activity change (mCherry) is 3.25% (inactive).

Consider `C[C@@H]1CCCCO[C@@H](CN(C)Cc2ccc3c(c2)OCO3)[C@H](C)CN([C@@H](C)CO)C(=O)c2cc(NS(C)(=O)=O)ccc2O1`, for which the activity change (Venus) was 5.91% and the activity change (mCherry) is -0.705% (inactive).

Turning to `COc1ccc2c3c(n(C)c2c1)[C@H](CO)N(CC1CCOCC1)CC31CCN(C(C)=O)CC1`, the activity change (Venus) came out at 11% and the activity change (mCherry) was 17.4% (inactive).

Regarding `CN(C)CC(=O)Nc1ccc2c(c1)[C@@H]1C[C@H](CC(=O)NCc3ccc(Cl)cc3)O[C@@H](CO)[C@@H]1O2`, the activity change (Venus) came to 5.77% and the activity change (mCherry) is -4.73% (inactive).

As for `COc1ccc2c3c([nH]c2c1)[C@@H](CO)N(C(=O)c1ccc(F)cc1)CC31CCN(C(=O)Nc2ccc(F)cc2)CC1`, the activity change (Venus) was -2.47% and the activity change (mCherry) was 1.1% (inactive).

`C[C@H](CO)N1C[C@H](C)[C@H](CN(C)Cc2cccc(F)c2)Oc2ncc(C#CCN(C)C)cc2C1=O`: the activity change (Venus) is -6.38% and the activity change (mCherry) is -10.3% (inactive).

Consider `COc1ccc(S(=O)(=O)N[C@@H]2CC[C@@H](CC(=O)NCCc3ccccc3)O[C@@H]2CO)cc1`, for which the activity change (Venus) is -2.59% and the activity change (mCherry) was 3.47% (inactive).

Consider `O=C(NCC[C@@H]1CC[C@@H](NS(=O)(=O)c2ccc(Cl)cc2)[C@@H](CO)O1)c1ccccc1F`, for which the activity change (Venus) was -4.89% and the activity change (mCherry) is -8.02% (inactive).

As to `COc1ccc(S(=O)(=O)Nc2ccc3c(c2)C(=O)N([C@@H](C)CO)C[C@H](C)[C@@H](CN(C)C(=O)c2ccccc2)OCCCC[C@H](C)O3)cc1`, the activity change (Venus) was -18.1% and the activity change (mCherry) is -21.6% (inactive).

For `CC(C)NC(=O)N1Cc2cc(C(=O)NCC(F)(F)F)nc(-c3cccc(-c4cc5ccccc5o4)c3)c2[C@@H]1CCO`, the activity change (Venus) was -13.3% and the activity change (mCherry) is -16.3% (inactive).

For the molecule `C[C@@H]1CN([C@@H](C)CO)C(=O)Cc2cc(NS(=O)(=O)c3cccs3)ccc2O[C@H]1CN(C)S(=O)(=O)c1ccc(F)cc1`, the activity change (Venus) came out at 4.55% and the activity change (mCherry) was -5.12% (inactive).

In the case of `CO[C@@H]1CN(C)C(=O)c2cc(NC(=O)C3CC3)ccc2OC[C@H](C)N(C(=O)CN(C)C)C[C@H]1C`, the activity change (Venus) was -3.17% and the activity change (mCherry) is -2.47% (inactive).

With `O=C(C[C@@H]1CC[C@H](NC(=O)Nc2ccc3c(c2)OCO3)[C@H](CO)O1)NCc1ccccc1`, the activity change (Venus) came to 14.1% and the activity change (mCherry) was 19.4% (inactive).

As to `C=CCOC(=O)C1=C[C@@H](c2ccccc2)C[C@@H](OCc2ccc(CO)cc2)O1`, the activity change (Venus) was -3.63% and the activity change (mCherry) is 2.64% (inactive).

As to `O=C(C1CCCC1)N1CC(=O)N2[C@@H](CO)[C@@H](c3ccc(-c4cccnc4)cc3)[C@@H]2C1`, the activity change (Venus) is -4.04% and the activity change (mCherry) is -5.69% (inactive).

With `Cc1ccccc1-c1cnc2c(c1)C(=O)N([C@H](C)CO)C[C@@H](C)[C@H](CN(C)C(=O)c1cccnc1)O2`, the activity change (Venus) is -1.16% and the activity change (mCherry) was -1.67% (inactive).

Take `CN(C)C(=O)c1ccc(-c2ccc(C3[C@H]4CNC[C@@H]3N4C(=O)Nc3cc(F)ccc3F)cc2)cc1` (some centres undefined): the activity change (Venus) stood at 3.11% and the activity change (mCherry) was 14.7% (inactive).

As to `O=C(C1CCCCC1)N1CC2(C1)[C@H](c1ccccc1)[C@@H](CO)N2CCC(F)(F)F`, the activity change (Venus) is -3.18% and the activity change (mCherry) was -9.06% (inactive).

On to `CC(=O)Nc1ccc2c(c1)C(=O)N(C)[C@H]1CC[C@@H](CC(=O)NCC3CC3)O[C@H]1CO2`, for which the activity change (Venus) was determined as 11.1% and the activity change (mCherry) was 7.92% (inactive).

Turning to `CCC(=O)N(C)C[C@@H]1Oc2ncc(/C=C/c3ccccc3)cc2C(=O)N([C@@H](C)CO)C[C@H]1C`, the activity change (Venus) was determined as 1.22% and the activity change (mCherry) is 12.1% (inactive).

`O=C(O)C[C@H]1C=C[C@@H](NC(=O)Nc2cc(F)ccc2F)[C@@H](CO)O1`: the activity change (Venus) is 9.94% and the activity change (mCherry) was 8.15% (inactive).

`COCC(=O)N(C)C[C@H]1Oc2cc(C#C[C@@H](C)O)ccc2S(=O)(=O)N([C@@H](C)CO)C[C@@H]1C`: the activity change (Venus) is -7.76% and the activity change (mCherry) is 2.13% (inactive).

As to `CCC(=O)N(C)C[C@@H]1Oc2cc(-c3ccc(C#N)cc3)ccc2S(=O)(=O)N([C@@H](C)CO)C[C@@H]1C`, the activity change (Venus) worked out at 0.0371% and the activity change (mCherry) was -1.36% (inactive).

As for `COc1ccc2c3c(n(C)c2c1)[C@@H](CO)N(S(C)(=O)=O)CC31CCN(C(=O)C2CCC2)CC1`, the activity change (Venus) was -12.1% and the activity change (mCherry) was -2.22% (inactive).

Regarding `CC(C)C#Cc1cnc2c(c1)C(=O)N([C@H](C)CO)C[C@H](C)[C@@H](CN(C)C(=O)Nc1cc(F)ccc1F)O2`, the activity change (Venus) was -6.46% and the activity change (mCherry) was -3.74% (inactive).

As to `COc1ccccc1NC(=O)N1C[C@@H](O)COC[C@H]2O[C@@H](CC(=O)NCc3ccccc3)CC[C@@H]21`, the activity change (Venus) is -3.27% and the activity change (mCherry) is -5.93% (inactive).

For `Cc1cccc(-c2ccc([C@@H]3[C@H]4CN(C(=O)c5ccccc5)CC(=O)N4[C@H]3CO)cc2)c1`, the activity change (Venus) was -26.3% and the activity change (mCherry) is -24.1% (inactive).

In the case of `CCCN1C[C@H](C)[C@@H](OC)CN(C)C(=O)c2ccc(NC(=O)C3CCOCC3)cc2OC[C@@H]1C`, the activity change (Venus) was determined as 5.44% and the activity change (mCherry) is 13.4% (inactive).

For `C[C@H]1CN([C@@H](C)CO)C(=O)CCCn2nncc2CO[C@@H]1CN(C)C(=O)Nc1ccc(N2CCN(C)CC2)cc1`, the activity change (Venus) was found to be 3.05% and the activity change (mCherry) was 3.06% (inactive).

`N#Cc1cccc(-c2ccc([C@H]3[C@@H](CO)N[C@@H]3CNC(=O)C3CCC3)cc2)c1`: the activity change (Venus) is -1.58% and the activity change (mCherry) is -4.87% (inactive).

For the molecule `COc1ccc2c3c(n(C)c2c1)[C@H](CO)N(CC1CCCCC1)CC31CCN(Cc2nccs2)CC1`, the activity change (Venus) is -17.6% and the activity change (mCherry) is -20.4% (inactive).

Take `C/C=C/c1ccccc1[C@H]1[C@@H](C#N)N(C(=O)Cc2ccccn2)[C@@H]1CO`: the activity change (Venus) is -12.5% and the activity change (mCherry) is -21.2% (inactive).

Take `CCNC(=O)[C@H]1[C@H](CO)[C@H]2Cn3c(cccc3=O)[C@@H]1N2Cc1cc(F)ccc1F`: the activity change (Venus) was determined as 15.1% and the activity change (mCherry) was 12.8% (inactive).

`O=C(C[C@@H]1CC[C@@H]2[C@H](COC[C@H](O)CN2C(=O)c2ccc3c(c2)OCO3)O1)NC1CCCC1`: the activity change (Venus) came out at 4.69% and the activity change (mCherry) was 7.59% (inactive).

As to `C[C@@H]1CCCCO[C@H](CN(C)S(=O)(=O)c2ccc(Cl)cc2)[C@H](C)CN([C@@H](C)CO)C(=O)c2cc(NS(=O)(=O)c3cn(C)cn3)ccc2O1`, the activity change (Venus) came to 3.71% and the activity change (mCherry) was 0.869% (inactive).

Turning to `CNC(=O)C[C@@H]1CC[C@@H]2[C@H](COC[C@H](O)CN2Cc2ccc(C(F)(F)F)cc2)O1`, the activity change (Venus) worked out at 3.54% and the activity change (mCherry) is 4.2% (inactive).

On to `Cc1noc(C)c1S(=O)(=O)N(C)C[C@@H]1OCCCC[C@@H](C)Oc2ccc(NC(=O)Nc3ccccc3)cc2C(=O)N([C@H](C)CO)C[C@@H]1C`, for which the activity change (Venus) came out at 5.28% and the activity change (mCherry) was 12.8% (inactive).

Turning to `CC=Cc1ccc2n(c1=O)C[C@@H]1[C@@H](CO)[C@H](C(=O)NCc3cccc(OC)c3)N[C@H]21` (mixture of isomers), the activity change (Venus) was 12.7% and the activity change (mCherry) was 3.42% (inactive).

In the case of `C/C=C/c1cnc2c(c1)C(=O)N([C@H](C)CO)C[C@H](C)[C@@H](CN(C)S(=O)(=O)c1ccccc1F)O2`, the activity change (Venus) is -1.53% and the activity change (mCherry) was -5.68% (inactive).

As for `COCC(=O)Nc1ccc2c(c1)C(=O)N(C)C[C@H](OC)[C@@H](C)CN(CCc1ccccc1)[C@@H](C)CO2`, the activity change (Venus) is -0.0268% and the activity change (mCherry) is -4.99% (inactive).

As for `O=C(C[C@@H]1C[C@@H]2c3cc(NC(=O)Nc4ccccc4F)ccc3O[C@@H]2[C@H](CO)O1)NCCc1ccccc1`, the activity change (Venus) turned out to be 7.27% and the activity change (mCherry) is 9.1% (inactive).

`CCCC(=O)N1CC2(C1)CN(C(=O)Nc1cccc(F)c1)[C@@H](CO)c1c2c2ccc(OC)cc2n1C`: the activity change (Venus) was -2.53% and the activity change (mCherry) was 2.16% (inactive).

With `COCC(=O)Nc1ccc2c(c1)C(=O)N(C)[C@@H]1CC[C@H](CC(=O)NCC3CC3)O[C@@H]1CO2`, the activity change (Venus) amounted to 8.99% and the activity change (mCherry) was 16% (inactive).

Consider `COc1ccc2c3c([nH]c2c1)[C@@H](CO)N(C(=O)Cc1ccccc1)CC31CCN(C)CC1`, for which the activity change (Venus) is -13.2% and the activity change (mCherry) was -7.54% (inactive).

With `C[C@H](CO)N1C[C@H](C)[C@H](CN(C)C(=O)C2CCOCC2)Oc2ncc(-c3ccccc3F)cc2C1=O`, the activity change (Venus) was 6.04% and the activity change (mCherry) is 8.11% (inactive).

Regarding `CO[C@H]1CN(C)C(=O)c2cc(NC(=O)C3CCC3)ccc2OC[C@H](C)N(CC2CCCCC2)C[C@@H]1C`, the activity change (Venus) came out at 3.14% and the activity change (mCherry) is -9.01% (inactive).

`COc1ccc2c3c(n(C)c2c1)[C@H](CO)N(C)CC31CCN(C(=O)Nc2cccc(F)c2)CC1`: the activity change (Venus) is -8.96% and the activity change (mCherry) was -16.1% (inactive).

Take `CC(C)NC(=O)N1CC(=O)N2[C@@H](CO)[C@H](c3ccc(C#CCN(C)C)cc3)[C@@H]2C1`: the activity change (Venus) stood at 7.94% and the activity change (mCherry) was 9.18% (inactive).

Take `O=C(C[C@H]1C[C@H]2c3cc(NC(=O)Nc4ccc(C(F)(F)F)cc4)ccc3O[C@H]2[C@@H](CO)O1)NCCc1ccccc1`: the activity change (Venus) was 9.77% and the activity change (mCherry) is 6.8% (inactive).
